Laboratory results reported in the supplement of paper PMC11732987, “Enantioselective OTUD7B fragment discovery through chemoproteomics screening and high-throughput optimisation” (Communications Chemistry, 2025).

How the values were obtained:
Assay in all cases: log2 ratio of Biotin-Ahx-Ub-VS probe labelling (fragment/DMSO); higher = less target engagement (more negative = stronger competition), active = hit call of the paper (q ≤ 0.05, log2 ratio ≤ -1)
Conditions in all cases: compound concentration: 200 uM; treatment time: 3 h
USP19 = molecular target: T1, USP19 (UniProt O94966)
T1 sequence (whole entry): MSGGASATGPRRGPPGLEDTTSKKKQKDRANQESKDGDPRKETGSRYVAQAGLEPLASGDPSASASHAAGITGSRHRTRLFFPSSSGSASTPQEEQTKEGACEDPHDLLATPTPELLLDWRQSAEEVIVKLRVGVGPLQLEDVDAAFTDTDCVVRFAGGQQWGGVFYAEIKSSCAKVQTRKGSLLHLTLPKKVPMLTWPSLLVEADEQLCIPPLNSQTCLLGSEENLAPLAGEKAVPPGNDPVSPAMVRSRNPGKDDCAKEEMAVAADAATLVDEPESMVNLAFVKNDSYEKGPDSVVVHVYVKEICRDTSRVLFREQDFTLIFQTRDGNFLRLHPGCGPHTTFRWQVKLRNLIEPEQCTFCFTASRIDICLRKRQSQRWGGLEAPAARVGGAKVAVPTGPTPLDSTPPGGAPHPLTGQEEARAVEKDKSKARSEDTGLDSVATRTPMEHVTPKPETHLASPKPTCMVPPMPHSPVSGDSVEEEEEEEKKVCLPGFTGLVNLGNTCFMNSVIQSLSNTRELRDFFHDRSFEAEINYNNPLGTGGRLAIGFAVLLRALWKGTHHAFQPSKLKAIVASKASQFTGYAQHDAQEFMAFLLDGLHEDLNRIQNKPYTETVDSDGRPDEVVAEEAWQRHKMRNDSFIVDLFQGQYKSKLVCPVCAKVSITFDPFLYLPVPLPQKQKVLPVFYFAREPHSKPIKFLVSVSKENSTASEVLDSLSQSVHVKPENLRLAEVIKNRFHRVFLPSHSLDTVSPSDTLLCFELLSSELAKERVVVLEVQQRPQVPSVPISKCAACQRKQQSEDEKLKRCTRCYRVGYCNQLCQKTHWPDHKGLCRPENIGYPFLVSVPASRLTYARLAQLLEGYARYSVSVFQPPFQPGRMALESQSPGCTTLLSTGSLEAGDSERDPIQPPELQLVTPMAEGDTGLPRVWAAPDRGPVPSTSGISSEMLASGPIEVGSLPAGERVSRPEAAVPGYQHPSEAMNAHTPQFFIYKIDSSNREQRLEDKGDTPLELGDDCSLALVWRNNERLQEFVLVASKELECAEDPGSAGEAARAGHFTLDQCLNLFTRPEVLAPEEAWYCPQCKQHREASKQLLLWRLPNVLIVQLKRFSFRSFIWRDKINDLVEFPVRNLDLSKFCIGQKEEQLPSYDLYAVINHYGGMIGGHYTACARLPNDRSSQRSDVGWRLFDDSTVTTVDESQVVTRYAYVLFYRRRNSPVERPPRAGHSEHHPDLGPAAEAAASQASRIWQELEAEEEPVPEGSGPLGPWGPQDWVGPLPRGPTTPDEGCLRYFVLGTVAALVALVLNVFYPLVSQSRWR
Outline: (§1)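 Labelling with Biotin-Ahx-Ub-VS (0.5 µM final, 1 h) followed a 3 h triplicate treatment of HEK293T lysate (495 µg per sample, Tris/CHAPS/IGEPAL buffer with protease inhibitors) with fragment at 200 µM or vehicle. Labelled DUBs were NeutrAvidin-enriched, digested with LysC and trypsin, and run by diaPASEF LC-MS/MS. The values, average log2 fragment/vehicle ratios by unpaired t-test, come from global-median-normalised Spectronaut label-free quantities. Proteins with ≥2 unique peptides were used.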

USP24 = USP24 (UniProt Q9UPU5)
Chain of USP24 (Q9UPU5 whole entry): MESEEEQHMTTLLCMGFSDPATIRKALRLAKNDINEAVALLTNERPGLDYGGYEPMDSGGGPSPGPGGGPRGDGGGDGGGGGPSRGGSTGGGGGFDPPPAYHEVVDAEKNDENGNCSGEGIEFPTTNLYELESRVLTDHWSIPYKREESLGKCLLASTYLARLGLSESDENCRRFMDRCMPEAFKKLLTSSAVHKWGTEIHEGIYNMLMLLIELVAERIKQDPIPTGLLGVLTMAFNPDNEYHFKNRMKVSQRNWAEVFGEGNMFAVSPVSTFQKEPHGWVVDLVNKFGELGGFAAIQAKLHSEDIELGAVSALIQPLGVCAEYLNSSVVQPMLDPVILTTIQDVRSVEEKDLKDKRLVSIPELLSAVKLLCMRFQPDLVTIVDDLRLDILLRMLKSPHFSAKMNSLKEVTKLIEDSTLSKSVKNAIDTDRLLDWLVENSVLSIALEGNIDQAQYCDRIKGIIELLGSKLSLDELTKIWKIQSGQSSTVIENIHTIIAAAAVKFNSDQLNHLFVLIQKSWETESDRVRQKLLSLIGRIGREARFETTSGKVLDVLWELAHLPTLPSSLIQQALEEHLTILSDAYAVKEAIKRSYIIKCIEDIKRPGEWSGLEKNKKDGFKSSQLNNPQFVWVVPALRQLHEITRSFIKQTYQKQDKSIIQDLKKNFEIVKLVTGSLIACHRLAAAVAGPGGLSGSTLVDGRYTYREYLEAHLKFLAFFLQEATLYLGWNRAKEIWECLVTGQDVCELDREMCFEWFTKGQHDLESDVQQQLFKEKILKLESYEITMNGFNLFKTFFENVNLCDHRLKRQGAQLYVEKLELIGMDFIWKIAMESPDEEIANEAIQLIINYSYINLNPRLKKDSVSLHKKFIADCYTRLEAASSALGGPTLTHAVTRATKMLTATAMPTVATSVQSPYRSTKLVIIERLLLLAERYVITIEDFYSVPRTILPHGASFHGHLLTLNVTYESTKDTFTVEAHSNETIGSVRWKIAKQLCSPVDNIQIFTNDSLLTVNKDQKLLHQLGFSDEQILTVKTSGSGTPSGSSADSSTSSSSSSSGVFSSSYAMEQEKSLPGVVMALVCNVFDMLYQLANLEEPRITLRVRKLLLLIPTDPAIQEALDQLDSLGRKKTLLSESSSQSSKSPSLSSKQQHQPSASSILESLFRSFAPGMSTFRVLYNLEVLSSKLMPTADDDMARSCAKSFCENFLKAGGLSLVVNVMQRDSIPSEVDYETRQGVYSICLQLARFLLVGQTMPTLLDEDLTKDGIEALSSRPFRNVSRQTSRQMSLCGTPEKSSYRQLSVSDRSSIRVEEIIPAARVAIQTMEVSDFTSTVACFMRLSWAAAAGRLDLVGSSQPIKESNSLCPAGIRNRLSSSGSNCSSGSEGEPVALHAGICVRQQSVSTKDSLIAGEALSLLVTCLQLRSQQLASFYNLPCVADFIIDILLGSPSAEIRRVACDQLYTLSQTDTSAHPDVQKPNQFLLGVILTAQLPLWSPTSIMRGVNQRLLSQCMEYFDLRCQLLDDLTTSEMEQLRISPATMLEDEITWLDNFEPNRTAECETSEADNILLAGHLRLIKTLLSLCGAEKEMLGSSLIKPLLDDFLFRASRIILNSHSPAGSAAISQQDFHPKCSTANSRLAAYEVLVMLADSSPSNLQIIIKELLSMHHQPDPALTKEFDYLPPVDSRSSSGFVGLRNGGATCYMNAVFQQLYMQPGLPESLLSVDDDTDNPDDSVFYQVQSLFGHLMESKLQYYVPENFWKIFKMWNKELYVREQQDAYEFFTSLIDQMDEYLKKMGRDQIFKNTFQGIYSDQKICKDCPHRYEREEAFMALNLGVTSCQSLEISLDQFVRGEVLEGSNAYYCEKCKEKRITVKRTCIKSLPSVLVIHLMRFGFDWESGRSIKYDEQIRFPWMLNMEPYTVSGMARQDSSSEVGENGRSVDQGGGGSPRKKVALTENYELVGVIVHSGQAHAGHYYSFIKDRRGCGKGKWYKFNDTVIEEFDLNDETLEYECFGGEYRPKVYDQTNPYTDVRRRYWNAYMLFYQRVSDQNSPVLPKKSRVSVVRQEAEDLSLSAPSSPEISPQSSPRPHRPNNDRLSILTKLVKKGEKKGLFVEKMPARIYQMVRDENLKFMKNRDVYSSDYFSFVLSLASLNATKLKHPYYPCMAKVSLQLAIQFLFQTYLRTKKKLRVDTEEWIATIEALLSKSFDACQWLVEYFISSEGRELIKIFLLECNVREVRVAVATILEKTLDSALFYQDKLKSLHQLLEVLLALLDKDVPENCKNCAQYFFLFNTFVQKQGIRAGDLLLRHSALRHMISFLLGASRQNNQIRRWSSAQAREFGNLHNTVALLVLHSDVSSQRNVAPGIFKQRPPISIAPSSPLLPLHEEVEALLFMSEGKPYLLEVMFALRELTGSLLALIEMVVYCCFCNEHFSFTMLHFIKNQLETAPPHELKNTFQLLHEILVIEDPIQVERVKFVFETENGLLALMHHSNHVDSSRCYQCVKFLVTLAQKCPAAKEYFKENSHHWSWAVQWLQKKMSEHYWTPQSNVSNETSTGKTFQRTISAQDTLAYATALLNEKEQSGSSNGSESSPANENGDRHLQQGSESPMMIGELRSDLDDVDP
Outline: as §1

USP25 = molecular target: T2, USP25 (UniProt Q9UHP3)
T2 sequence (whole entry): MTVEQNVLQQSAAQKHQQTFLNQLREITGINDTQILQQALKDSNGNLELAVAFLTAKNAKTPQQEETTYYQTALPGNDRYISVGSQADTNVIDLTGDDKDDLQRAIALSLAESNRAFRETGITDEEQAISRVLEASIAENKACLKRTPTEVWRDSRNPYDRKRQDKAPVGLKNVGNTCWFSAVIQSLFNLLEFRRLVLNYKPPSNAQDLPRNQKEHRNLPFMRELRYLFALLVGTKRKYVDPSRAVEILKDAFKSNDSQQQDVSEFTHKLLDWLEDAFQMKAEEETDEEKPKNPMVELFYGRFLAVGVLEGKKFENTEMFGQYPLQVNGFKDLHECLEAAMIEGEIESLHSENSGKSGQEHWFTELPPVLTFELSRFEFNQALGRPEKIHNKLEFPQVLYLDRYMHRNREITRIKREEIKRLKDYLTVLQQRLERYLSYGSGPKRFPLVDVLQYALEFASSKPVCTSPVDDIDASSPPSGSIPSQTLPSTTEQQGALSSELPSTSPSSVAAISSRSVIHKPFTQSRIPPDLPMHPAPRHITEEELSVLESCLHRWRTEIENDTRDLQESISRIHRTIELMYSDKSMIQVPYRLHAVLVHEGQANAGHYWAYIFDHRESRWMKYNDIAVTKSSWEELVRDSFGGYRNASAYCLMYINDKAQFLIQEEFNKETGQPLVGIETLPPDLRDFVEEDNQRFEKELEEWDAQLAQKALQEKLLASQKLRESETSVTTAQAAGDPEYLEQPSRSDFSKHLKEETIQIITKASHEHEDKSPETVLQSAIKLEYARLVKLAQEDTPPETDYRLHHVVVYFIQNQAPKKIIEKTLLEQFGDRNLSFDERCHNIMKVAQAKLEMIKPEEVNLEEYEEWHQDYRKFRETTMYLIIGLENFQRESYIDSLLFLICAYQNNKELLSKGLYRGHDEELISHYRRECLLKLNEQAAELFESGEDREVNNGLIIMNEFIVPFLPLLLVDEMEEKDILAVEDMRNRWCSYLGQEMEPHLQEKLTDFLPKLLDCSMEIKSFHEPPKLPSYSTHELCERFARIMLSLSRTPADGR
Outline: as §1

USP28 = molecular target: T3, USP28 (UniProt Q96RU2)
T3 sequence (whole entry): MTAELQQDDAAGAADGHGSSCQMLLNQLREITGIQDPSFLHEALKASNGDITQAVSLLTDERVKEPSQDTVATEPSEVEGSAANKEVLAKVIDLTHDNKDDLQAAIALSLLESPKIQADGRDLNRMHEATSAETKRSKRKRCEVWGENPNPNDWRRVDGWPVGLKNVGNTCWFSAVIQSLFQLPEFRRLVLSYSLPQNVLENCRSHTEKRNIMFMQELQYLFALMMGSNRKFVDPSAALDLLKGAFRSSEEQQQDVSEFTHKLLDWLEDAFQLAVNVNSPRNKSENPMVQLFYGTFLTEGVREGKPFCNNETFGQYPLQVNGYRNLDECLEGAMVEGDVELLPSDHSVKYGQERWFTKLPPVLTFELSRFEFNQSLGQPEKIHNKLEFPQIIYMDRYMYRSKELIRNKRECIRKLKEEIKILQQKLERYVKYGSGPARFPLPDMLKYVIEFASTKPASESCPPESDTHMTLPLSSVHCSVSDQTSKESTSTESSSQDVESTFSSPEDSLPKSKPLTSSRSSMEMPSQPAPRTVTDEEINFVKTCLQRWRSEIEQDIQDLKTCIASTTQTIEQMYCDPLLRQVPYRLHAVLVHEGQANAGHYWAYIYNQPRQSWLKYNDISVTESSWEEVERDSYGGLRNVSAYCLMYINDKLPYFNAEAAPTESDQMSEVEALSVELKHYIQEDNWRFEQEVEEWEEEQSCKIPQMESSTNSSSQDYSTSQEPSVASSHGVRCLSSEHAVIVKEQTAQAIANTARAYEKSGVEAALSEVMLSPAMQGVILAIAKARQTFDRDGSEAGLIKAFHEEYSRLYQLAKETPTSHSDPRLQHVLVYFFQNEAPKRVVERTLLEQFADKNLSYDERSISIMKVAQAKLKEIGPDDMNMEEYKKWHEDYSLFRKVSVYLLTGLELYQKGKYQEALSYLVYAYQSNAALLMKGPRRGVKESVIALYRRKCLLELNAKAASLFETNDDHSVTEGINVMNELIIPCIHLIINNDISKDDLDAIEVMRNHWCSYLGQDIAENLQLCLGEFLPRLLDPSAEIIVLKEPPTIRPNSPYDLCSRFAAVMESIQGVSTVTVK
Outline: as §1

Measured: log2 ratio of Biotin-Ahx-Ub-VS probe labelling

Cc1cnc2[nH]cc(CCNC(=O)CCl)c2c1
inactive: USP19 -0.044 | USP24 -0.209 | USP25 -0.347 | USP28 -0.759
